Screening data as filed in PubChem BioAssay.
The list is not random: actives were taken first. Their share in the collection is about 3%.
A549 tox: Nrf2 qHTS screen for inhibitors: counterscreen for cytotoxicity. A549 ARE-Fluc cells, CellTiter-Fluor viability, 18-24 h. actives 0.16% (n = 390,000). Potency, µM (top dose mostly 46 µM), for the others: at the top dose activity change, negative = cytotoxicity, hits mostly inhibitors; also: % is scaled to controls: 0 for no effect and ±100 for the full control effect
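A549 ARE-Fluc cells in 5% FBS OPTI-MEM, 5000 cells/well, rested 2 h then exposed to compounds in concentration-response for 18-24 h at 37 °C. Viability by CellTiter-Fluor fluorescence (Ex 405/Em 525) after 30 min; luciferase luminescence (BugLite, 15 min, RT) read afterwards.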
Nrf2 ARE act: qHTS of Nrf2 Activators | actives 0.31% (n = 410,000) | Potency, µM (highest dose often 46.1 µM), for inactives: top-dose activation, hits mostly activators | AREc32 ARE-luciferase reporter (MCF7-derived line), luminescence, 24 h; also: % of control where 0% means no effect; nearly all actives have a fitted effect of over 65% in size
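ARE activation measured as luciferase luminescence (Steady-Glo, 30 min RT) in AREc32_Fluc cells after 24 hr compound exposure at 37 deg C, 5% CO2; cells seeded overnight at 1000/well in OPTI-MEM, 5% FBS.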
TrxR1 substrate: qHTS Assay for Substrates of Mammalian Selenoprotein Thioredoxin Reductase 1 (TrxR1): qHTS; actives 0.01% (n = 390,000); Potency, µM (series often up to 114 µM), for inactives: top-dose activity change, negative = substrate turnover; purified TrxR1 substrate turnover, NADPH consumption readout; also: % is scaled to controls: 0 for no effect and ±100 for the full control effect; nearly all actives have a fitted effect of over 50% in size
Target sequence (O89049 whole entry, looked up): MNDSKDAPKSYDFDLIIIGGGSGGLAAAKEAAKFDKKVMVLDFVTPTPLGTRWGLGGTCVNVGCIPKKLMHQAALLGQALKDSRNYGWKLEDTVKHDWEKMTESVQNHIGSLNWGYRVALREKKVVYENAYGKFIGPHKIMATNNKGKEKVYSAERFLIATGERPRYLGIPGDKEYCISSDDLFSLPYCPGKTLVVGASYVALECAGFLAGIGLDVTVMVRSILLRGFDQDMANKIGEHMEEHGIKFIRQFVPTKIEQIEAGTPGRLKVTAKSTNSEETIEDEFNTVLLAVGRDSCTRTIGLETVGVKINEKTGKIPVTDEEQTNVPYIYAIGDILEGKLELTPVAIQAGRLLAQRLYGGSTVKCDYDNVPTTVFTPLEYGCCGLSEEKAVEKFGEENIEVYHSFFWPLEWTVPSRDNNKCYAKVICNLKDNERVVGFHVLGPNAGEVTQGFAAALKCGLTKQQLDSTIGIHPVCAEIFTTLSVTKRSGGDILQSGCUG
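Rat TrxR1, dispensed at 90 nM, was prereduced with 400 uM NADPH (final) for 5 min at ~22 deg C, then incubated with compound 15 min before 400 uM selenite. A first-read NADPH fluorescence drop versus no-compound background flagged substrates.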
rTrxR1 inhibitor: qHTS Assay for Inhibitors of Mammalian Selenoprotein Thioredoxin Reductase 1 (TrxR1): qHTS; actives 1% (n = 390,000); Thioredoxin reductase 1, cytoplasmic (Rattus norvegicus), O89049; recombinant rTrxR1, NADPH fluorescence consumption, selenite substrate; Potency, µM (titrated, usually from 114 µM), for the others: at the highest dose activity change, negative = inhibition, actives largely listed as inhibitors; also: % is scaled to controls: 0 for no effect and ±100 for the full control effect; nearly all actives have a fitted effect of over 65% in size
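Rat TrxR1 (90 nM in the dispensed reagent) was pre-reduced with 400 uM NADPH for 5 min at room temperature, then incubated with compound for 15 min. After 400 uM selenite was added, NADPH fluorescence (Ex 340/Em 450 nm) was followed for 8 min.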
GALK inhibitor: qHTS Assay for Inhibitors of Human Galactokinase (GALK) | P51570 | Purified GALK, Kinase-Glo residual ATP luminescence | Potency, µM (highest dose often 57.5 µM), for inactives: top-dose activity change, negative = inhibition, usual class: inhibitors | actives 0.007% (n = 270,000); also: % is scaled to controls: 0 for no effect and ±100 for the full control effect
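Kinase-Glo Plus luminescence measured ATP left after a 1 h room-temperature reaction. The reaction used 5 nM GALK, 100 uM galactose and 35 uM ATP at pH 8.0 (20 mM HEPES, 5 mM MgCl2, 60 mM NaCl, 1 mM DTT, 0.01% BSA).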
Nrf2 block: Nrf2 qHTS screen for inhibitors. A549 ARE-Fluc reporter, luciferase luminescence, 18-24 h. Potency, µM (highest dose often 46 µM), inactives show at the highest dose activity change, negative = inhibition, most hits filed as inhibitors. actives 2.1% (n = 360,000). AID 504444, 2011; also: % is scaled to controls: 0 for no effect and ±100 for the full control effect; nearly all actives have a fitted effect of over 60% in size
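Concentration-response testing used A549 ARE_Fluc cells at 5000 cells/well. Following an 18-24 h compound incubation, viability was read by fluorescence (Ex 405/Em 525) and luciferase output by luminescence.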
* marks the source's active call; other numbers are inactive results; ? = inconclusive; / = no result shown; ! = not confirmed by another sample; [ ] = dose if it differs, or a comment. Calls follow the shape of the dose curve; as a rule, active = well fitted curve in the direction sought with a large enough effect; inconclusive = small, poorly fitted or top-dose-only effect, or another doubt; inactive = no such curve, though single readings can be large; an effect the other way counts as inactive or inconclusive. Potency is read from the fitted curve at half-maximal effect.

SMILES	A549 tox	Nrf2 ARE act	TrxR1 substrate	rTrxR1 inhibitor	GALK inhibitor	Nrf2 block
CC(=O)c1c(C)[nH]c(C(=O)OCc2ccc(F)cc2Cl)c1C	-13.3%	5.8%	4.6%[57.1 µM]	10.3%[57.1 µM]	3.6%	13µM*
Cc1ccc(C(=O)NC(=S)NNC(=O)c2ccccc2)cc1	-17.2%	-0.3%	-3.3%[2.29 µM]	1.4%	5.2%	?
CCCNC(=O)c1ccc(-n2c(-c3ccccc3)cc3c2CCC(C)C3)cc1 (stereo not given)	-15.4%	11.2µM*	-5.3%	-2.6%	/	?
O=C(Nc1ccc2oc(-c3cccnc3)nc2c1)c1ccc(Br)o1	-5.5%	-0.1%	9.9%	44.7µM*	-2.1%	?
C=CCOc1ccc(/C=C/C(=O)OCC(=O)NCCCc2ccccc2)cc1	2.4%	-0.8%	-0.9%[57.1 µM]	0.6%[57.1 µM]	/	10.2%
O=C(NC(=S)N(CCCCO)C1CCCCC1)c1sc2ccccc2c1Cl	?	19.3%	7.5%	-13.3%	-1.9%	11.6µM*
O=C(c1ccc(CSc2nc3ccncc3n2Cc2ccc(F)cc2)cc1)N1CCCCCC1	-3.7%	-0.8%	0.0%	5.3%	/	18.4µM*
COc1ccc2c(c1)CCc1c(C(=O)Nc3c(C)nn(Cc4ccccc4)c3C)noc1-2	-6.4%	-0.7%	1.9%	6.3%	0.0%	20.6µM*
CCC[N+](C)(C)c1ccc(/C=C/c2ccncc2)cc1	/	/	-25.0%	?	/	/
N#C/C(=C\c1ccc(N2CCOCC2)o1)C(=O)NCC1CCCO1 (stereo not given)	-8.6%	0.5%	-30.3%	?	-0.1%	11.5%
O=C(COc1ccc(Cl)cc1Cl)NCC1(N2CCOCC2)CCCCC1	-0.5%	0.1%	11.0%	23.9%	/	23.1µM*
CC(C)n1c(O)c(N=NC(=O)CNC(=O)Cc2ccc(Cl)cc2)c2ccccc21	-6.4%	0.1%	-2.5%	10.1%	13.3%	-20.0%
CC(C)Oc1ccc(C(=O)Nc2nnc(SCC(=O)N3CCOCC3)s2)cc1	-2.8%	-1.6%	-7.3%	-12.4%	-1.7%	5.17µM*
CCS(=O)(=O)c1ncc(Cl)c(C(=O)N2CCN(c3cccc(Cl)c3)CC2)n1	?	-5.7%	-1.0%	0.398µM*	/	23.1µM*
O=C(Cn1cc(CNC(=O)c2ccccc2)nn1)Nc1cc(C(F)(F)F)ccc1Cl	0.1%	/	/	/	/	8.2%
CN(C)c1nc(C=C(C#N)C#N)c(Cl)n1-c1ccc(F)cc1	?	?	-8.6%	4.47µM*	-1.6%	-139.4%
O=C(NC(=S)Nc1ccccc1N1CCCCC1)c1ccco1	2.6%	10.4%	1.7%	-4.0%	-1.9%	5.2%
Cc1ccc(NC(=O)c2ccc(=O)[nH]n2)cc1S(=O)(=O)Nc1ccc(SC(F)F)cc1	-11.1%	4.0%	2.1%	29.8%	/	20.6µM*
CC(C)(C)n1ncc2c(=O)n(Cc3ccc(F)cc3F)cnc21	/	/	-4.1%	9.6%	/	/
